This is part of a sample that, as a whole, favours compounds with a hit. Of some 83,000 tested, about 20% had one in any assay.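 Single-dose data. Exposure time 48 hours. Values below 10 considered active.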 Active and inactive are the calls of the source.
The molecules below were run on MDA-MB-468 breast (assay: NCI-60 one-dose screen, 48 h (100 = growth as untreated, 0 = no growth, -100 = all killed)). Conditions: 10 µM unless noted.
With `O=C1C(Cl)=C(Nc2ccc3c(c2NC2=C(Cl)C(=O)c4ccccc4C2=O)C(=O)c2ccccc2C3=O)C(=O)c2ccccc21` the growth was 5.98% (active).
For `NS(=O)(=O)c1cc2c(cc1Cl)NC=NS2(=O)=O`, the growth was 108% (inactive).
`COc1ccc(/C=C2\CCCC3=C2N=C2SC(C)=CN2C3c2ccc(OC)cc2)cc1` (stereo unspecified) was tested, and the growth was 85.1% (inactive).
For `Cn1nc(C(F)(F)F)cc1-c1c[nH]c(OCc2ccc(Cl)cc2)c(-c2ccc(Cl)c(C(F)(F)F)c2)c1=O`, the growth was -17.1% (active).
For `Nc1ccc(-c2nnc(SCc3ccc(O)c4ncccc34)n2-c2ccccc2)cc1`, the growth was 9.01% (active).
For `CN1CCN(c2ccc(/C=N/n3cnc4oc(-c5ccccc5)cc4c3=N)cc2)CC1`, the growth was 97.6% (inactive).

From PubChem BioAssay (NCI)
